Results reported in PubChem BioAssay (NCI).
This is part of a sample that, as a whole, favours compounds with a hit. Of some 83,000 tested, about 20% had one in any assay.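 Method: cells in 96-well plates; compound added at one concentration; 48 h incubation; percent growth measured; values under 10 scored active.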 A number with no mark means an inactive call. The source made the active and inactive calls.

Assays:
Assay in all cases: NCI-60 one-dose screen, 48 h (100 = growth as untreated, 0 = no growth, -100 = all killed)
Conditions in all cases: 10 µM unless noted
NCI-H23 lung = test system: NCI-H23 lung
NCI-H226 lung = test system: NCI-H226 lung
NCI-H322M lung = test system: NCI-H322M lung
HOP-62 NSCLC = test system: HOP-62 NSCLC
NCI-H460 lung = test system: NCI-H460 lung
HOP-92 NSCLC = test system: HOP-92 NSCLC
NCI-H522 lung = test system: NCI-H522 lung
A549/ATCC NSCLC = test system: A549/ATCC NSCLC
786-0 renal = test system: 786-0 renal
COLO 205 colon = test system: COLO 205 colon

SMILES	growth (NCI-H23 lung)	growth (NCI-H226 lung)	growth (NCI-H322M lung)	growth (HOP-62 NSCLC)	growth (NCI-H460 lung)	growth (HOP-92 NSCLC)	growth (NCI-H522 lung)	growth (A549/ATCC NSCLC)	growth (786-0 renal)	growth (COLO 205 colon)
Nc1nnc(-c2cncc(Br)c2)c(-c2c[nH]c3ccc(Br)cc23)n1	70.7%	76.5%	78.2%	72.7%	39.6%	83.3%	17.9%	49.2%	55.5%	51.3%
OCCn1cc(-c2nc3ccc4[nH]ncc4c3c3c2CCCC3)cn1	43.1%	17.9%	68.5%	57.7%	20%	51.8%	38.9%	26.6%	43.1%	32.8%
CNc1nc2ccccc2n2c(-c3ccc(O)c(O)c3)cnc12	16.1%	-14.9% (active)	38.8%	26.5%	3.63% (active)	13.9%	-39.6% (active)	15.9%	24.7%	-54.3% (active)
COc1ccc(C(=O)c2cc(C(C)=O)c3c(C)cc(C)cn23)cc1	47.7%	44.4%	76.8%	34.5%	45.4%	46.8%	2.3% (active)	45.3%	45.4%	92.7%
Cc1ccc2nc(COc3ccc(C(=O)NNC(=O)Nc4ccc(Cl)c(C(F)(F)F)c4)cc3)[nH]c2c1	25.9%	54.2%	22.3%	6.46% (active)	32.8%	-22.6% (active)	41%	17.1%	50.1%	84.1%
CCOc1ccccc1[C@H]1C(C(=O)c2ccc(Cl)cc2)C2(N[C@@H]1c1ccccc1)C(=O)Nc1ccccc12 (stereo not given in full)	4.22% (active)	-18.4% (active)	36.1%	32.9%	-36.3% (active)	-22.4% (active)	-3.52% (active)	57.4%	-16.4% (active)	-81.5% (active)
O=C(N/N=C/c1ccc(Cl)o1)c1[nH]c2ccc(Br)cc2c1-c1ccccc1	-29.7% (active)	-42.1% (active)	26.3%	-48.3% (active)	-70.8% (active)	9.01% (active)	-59.8% (active)	-23.2% (active)	-57.7% (active)	-39.9% (active)
Cc1cc(C(NC(=O)C2CC3(CC(Nc4cccc5c4C(=O)N(C4CCC(=O)NC4=O)C5=O)C3)C2)c2ccc3c(c2)OC(F)(F)O3)c(O)c2ncccc12 (stereo not given)	6.24% (active)	-2.38% (active)	27.5%	-10.9% (active)	1.76% (active)	-1.71% (active)	2.63% (active)	9.67% (active)	-12.8% (active)	13.2%
FC(F)(F)c1cc2c(Cl)ncnc2n1CCN1CCOCC1	62.9%	91.4%	74.9%	91.5%	86%	107%	-80.3% (active)	92.3%	99.3%	79.5%
CS(=O)(=O)Nc1cncc(-c2ccc3ncnc(NCc4ccccc4)c3c2)c1	21.8%	38.5%	47.2%	46.5%	83.3%	-12.3% (active)	39.4%	90.1%	55%	41.9%
Nc1ccc(-c2ccc3ncnc(N4CCc5cc(F)c(Cl)cc54)c3c2)cn1	29.4%	18.4%	-2.2% (active)	37.5%	25.6%	1.25% (active)	15.4%	14.2%	-69.8% (active)	50%
Nc1nn2c(-c3cc4cc(Br)ccc4oc3=O)ccnc2c1N=Nc1ccccc1	1.73% (active)	-55.6% (active)	8.62% (active)	1.3% (active)	-28% (active)	-18.8% (active)	-51.6% (active)	53.4%	-3.59% (active)	80.2%
COc1ccc2c(c1)C(Sc1ccc(Br)cc1)c1c(nc(N)c(C#N)c1N)O2 (stereo not given)	79.1%	83.1%	84.2%	93.7%	82.4%	111%	77.1%	89.7%	83%	90%
